For 40 compounds, Potency and activation results are on record in PubChem BioAssay (Tox21).

Results filed as inconclusive are left out. Where a call stands in place of a potency, no number is given. Unmarked numbers belong to inactive results. Activity calls are given as the source filed them. Calls come from the whole dose curve. Peptide text beside a SMILES is read from it.

Beta-2 adrenergic receptor (Homo sapiens), sequence (P07550 whole entry, looked up): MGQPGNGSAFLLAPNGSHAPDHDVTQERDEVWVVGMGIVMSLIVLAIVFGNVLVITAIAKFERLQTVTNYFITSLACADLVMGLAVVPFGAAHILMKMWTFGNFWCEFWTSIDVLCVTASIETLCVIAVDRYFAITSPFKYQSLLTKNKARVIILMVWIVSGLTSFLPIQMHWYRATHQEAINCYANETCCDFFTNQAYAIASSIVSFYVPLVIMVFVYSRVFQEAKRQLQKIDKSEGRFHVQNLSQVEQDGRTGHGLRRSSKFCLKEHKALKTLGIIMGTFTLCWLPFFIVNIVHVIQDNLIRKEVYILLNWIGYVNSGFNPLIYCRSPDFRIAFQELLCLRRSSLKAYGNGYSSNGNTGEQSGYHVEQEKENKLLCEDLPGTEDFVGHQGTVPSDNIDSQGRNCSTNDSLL

For this test, the target named is Beta-2 adrenergic receptor (Homo sapiens) (UniProt P07550). The experiment in a line: Adrenergic beta2 receptor (ADRB2) small molecule agonists, cell-based qHTS assay (AID 1963593). To be noted: CHO-ADRB2 cells, cAMP HTRF, 30 min; series mostly up to 42.5 µM. From the text:
National Center for Advancing Translational Sciences [NCATS]
Division of Preclinical Innovation [DPI]
U.S. Environmental Protection Agency [EPA]
National Institutes of Environmental Health Sciences [NIEHS]
National Toxicology Program [NTP]
U.S. Food and Drug Administration [FDA]
Beta adrenergic receptors (Beta-ARs) belong to the G-protein coupled receptor (GPCR) superfamily, includes three subtypes - beta1, beta2, and beta3. Beta1-AR is the predominant receptor subtype expressed in the heart, and beta2-AR is expressed in the kidney, lung, blood vessel and in the heart, and beta3 is found in the adipocytes. Beta1 and 2 ARs couple to Gs protein and elevate cyclic adenosine mono phosphate (cAMP), which activates protein kinase A and leads to the downstream signaling responsible for the physiological actions. Beta-AR agonists or antagonists are the most prescribed therapeutic agents for heart failure and asthma, and these were one of the first target receptors for the rational drug design. Tox21 10K compound library was screened using the cAMP-Gs dynamic assay (Cisbio Bioassays, Shelton, CT) to identify agonists/antagonists of the Gs-coupled human adrenergic, beta2 receptor (ADRB2) in the CHO-ADRB2 cell line (Codex BioSolutions, Inc. Gaithersburg, MD), which stably over-expresses ADRB2. The principle of cAMP-Gs dynamic assay is based on HTRF technology, which facilitates the fluorescence resonance energy transfer (FRET) between donor Europium cryptate and acceptor d2-labeled cAMP. The cAMP generated within cells competes with the red acceptor, d2-labled cAMP, for binding to the monoclonal anti-cAMP-cryptate (Europium donor). An increase in intracellular cAMP leads to the disruption of FRET signal, and the signal is inversely proportional to the cAMP concentration. Isoproterenol HCl (Sigma-Aldrich, St. Louis, MO) was used as a positive control in the screening.
Tox21 Assay Protocol Summary:
CHO-ADRB2 cells were dispensed at 1,000/well in 4uL assay medium into white/solid 1536-well plates (Greiner Bio-One North America Inc., Monroe, NC) using a Multidrop Combi dispenser (ThermoFisher Scientific, Waltham, MA). The assay plates were incubated at 37C and 5% CO2 for an overnight (18-20hr). Then positive control and test compounds dissolved in DMSO were transferred to the assay plates at 23nL using a Pintool station (Wako, San Diego, CA). Following the compound and positive control transfer, 1uL stimulation mix containing 100uM IBMX and 25uM Ro-20-1724 was added to each well of the assay plates using BioRAPTR Flying Reagent Dispenser (FRD, Beckman Coulter, Brea, CA). The assay plates were incubated at room temperature for 0.5hr. Then 2.5ul each d2-labled cAMP and anti-cAMP-cryptate solutions were added separately to each well of the assay plates using an FRD and the assay plates were incubated at room temperature for 1hr.
In the case of `Cc1cc(NC(=O)C2=C(O)c3ccccc3S(=O)(=O)N2C)no1`, the Potency entry is “inactive”.

With `NC(=O)CC[C@@H]1NC(=O)[C@H](Cc2ccccc2)NC(=O)[C@H](Cc2ccc(O)cc2)NC(=O)CCSSC[C@@H](C(=O)N2CCC[C@H]2C(=O)N[C@@H](CCCN=C(N)N)C(=O)NCC(N)=O)NC(=O)[C@H](CC(N)=O)NC1=O`, the Potency entry was “inactive”.

For the compound `Cc1cc(C)c(NC(=O)CN(CC(=O)O)CC(=O)O)c(C)c1Br`, the Potency result is “inactive”.

On to `CC(=O)c1c(C)cc(C(C)(C)C)cc1C`, for which the Potency entry was “inactive”.

With `Cc1c(Cl)cccc1[N+](=O)[O-]`, the Potency result was “inactive”.

On to `O=C1c2ccccc2C(=O)C1(O)O`, for which the Potency entry is “inactive”.

Consider `CCCCCCC(CO)CCCC` (stereo not given), for which the Potency entry is “inactive”.

Take `CC(CN(C)C)C(C)(O)Cc1ccc(Cl)cc1` (stereo not given): the Potency entry is “inactive”.

For the compound `CCCCOc1cc(C(=O)NCCN(CC)CC)c2ccccc2n1`, the Potency entry is “inactive”.

`O=C(Nc1ccccc1)c1cc([N+](=O)[O-])ccc1Cl`: the Potency result was “inactive”.

Regarding `Cc1nccn1CC1CCc2c(c3ccccc3n2C)C1=O` (stereo not given), the Potency result was “inactive”.

`CCCCCCCCOc1ccc(C(=O)O)cc1`: the Potency entry was “inactive”.

For the compound `O=c1c2ccccc2nnn1CCl`, the Potency entry was “inactive”.

For `C[C@@H]1CC[C@@]2(OC1)O[C@H]1C[C@H]3[C@@H]4CC[C@H]5C[C@@H](O)CC[C@]5(C)[C@H]4CC(=O)[C@]3(C)[C@H]1[C@@H]2C`, the activation is 3.94% [at 8.39 µM].

Turning to `CC(=O)CC(=O)Nc1ccc(C)cc1C`, the Potency result is “inactive”.

Consider `CCCCCCC`, for which the Potency entry is “inactive”.

On to `O=C(O)P(=O)(O)O`, for which the Potency entry is “inactive”.

As for `CCCCC(=O)OCC(=O)[C@H]1[C@H](C)C[C@H]2[C@@H]3C[C@H](F)C4=CC(=O)C=C[C@]4(C)[C@@]3(F)[C@@H](O)C[C@@]21C`, the Potency entry was “inactive”.

As for `CN1CCN(c2c(F)cc3c(=O)c(C(=O)O)cn4c3c2SCC4)CC1`, the Potency result was “inactive”.

Consider `CNCCc1ccccn1`, for which the Potency entry was “inactive”.

As to `NNc1nnc(NN)c2ccccc12`, the Potency result is “inactive”.

For the compound `CCN1CC(CCN2CCOCC2)C(c2ccccc2)(c2ccccc2)C1=O` (stereo not given), the Potency entry is “inactive”.

Turning to `CCC(C(=O)OCCN1CCOC(c2ccccc2)C1C)c1ccccc1` (stereo not given), the Potency entry is “inactive”.

As to `CC(=O)N[C@@H](CO)C(=O)N[C@@H](CC(=O)O)C(=O)N[C@@H](CCCCN)C(=O)N1CCC[C@H]1C(=O)O` (Ac-SDKP-OH), the Potency result is “inactive”.

With `NS(=O)(=O)c1ccc(Cl)c(S(N)(=O)=O)c1`, the Potency entry was “inactive”.

In the case of `CN(C)CCN1C(=O)c2ccccc2N(C)c2ccccc21`, the Potency entry was “inactive”.

Turning to `CCOC(=O)/C=C/C(=O)O`, the Potency result was “inactive”.

In the case of `CCCCCCCCCCCCN1CCOCC1`, the Potency result is “inactive”.

In the case of `Cc1c(C)n(CCN(C)C)c2ccc(C(=O)OCCN(C)C)cc12`, the Potency result is “inactive”.

With `Cc1ccc(C(=O)c2ccccc2)cc1`, the Potency result is “inactive”.

`COc1ccccc1OCC(O)COC(N)=O` (stereo not given): the Potency entry is “inactive”.

`Clc1cc(Cl)cc(Cl)c1`: the Potency entry was “inactive”.

On to `CC(C)NCCCC1(C(N)=O)c2ccccc2-c2ccccc21`, for which the Potency entry was “inactive”.

Turning to `O=C(O)c1cccc(N(Cc2cccnc2)c2ccc(OC(F)F)c(OC(F)F)c2)c1`, the Potency entry is “inactive”.

For the compound `CC(C)Cc1ccc(C(C)C(=O)OCc2ccccn2)cc1` (stereo not given), the Potency result was “inactive”.

Take `CNc1c2c(nn1C)CCCC2`: the Potency result was “inactive”.

Take `Cc1oc(-c2ccccc2)nc1CCOc1ccc(C[C@H](Nc2ccccc2C(=O)c2ccccc2)C(=O)O)cc1`: the Potency result was “inactive”.

For `Cc1ccccc1C(=O)Nc1ccc(C(=O)N2CCCC(N(C)C)c3ccccc32)cc1` (stereo not given), the Potency entry is “inactive”.

Turning to `O=C1c2ccccc2C(=O)N1CCl`, the Potency result is “inactive”.

As to `COc1ccc(/C=C/S(=O)(=O)NC(=O)c2ccc(C)cc2Cl)cc1`, the Potency result was “inactive”.
